From PubChem BioAssay
CYP2C9 act – human CYP2C9 activators, primary screen, biochemical, luminescence. Cytochrome P450 2C9 (Homo sapiens), P11712. recombinant CYP2C9, luciferin-H conversion; active compounds read high; factor 1 = untreated enzyme, 0 = blocked. activation factor at 5 µM. 96,000 compounds, 1.4% hits. AID 1024, 2008;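 active = activation factor of 2 or more for CYP2C9 at a 5 µM dose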;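 also: 0 = sulfaphenazole-blocked wells and 1 = vehicle-only wells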
Target sequence (P11712 whole entry, looked up): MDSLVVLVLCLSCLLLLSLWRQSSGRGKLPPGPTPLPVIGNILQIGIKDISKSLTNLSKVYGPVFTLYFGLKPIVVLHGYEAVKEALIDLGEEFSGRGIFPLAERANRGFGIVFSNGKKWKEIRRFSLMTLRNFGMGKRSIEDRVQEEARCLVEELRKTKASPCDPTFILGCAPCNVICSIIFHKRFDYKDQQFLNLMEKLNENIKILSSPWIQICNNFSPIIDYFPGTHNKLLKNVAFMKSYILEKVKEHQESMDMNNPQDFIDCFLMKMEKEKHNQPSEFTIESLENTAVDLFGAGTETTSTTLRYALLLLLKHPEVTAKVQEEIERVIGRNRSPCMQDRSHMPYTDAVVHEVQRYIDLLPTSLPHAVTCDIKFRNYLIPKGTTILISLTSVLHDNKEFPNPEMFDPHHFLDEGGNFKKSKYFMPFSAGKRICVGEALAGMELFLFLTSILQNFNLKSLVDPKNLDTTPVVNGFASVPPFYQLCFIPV
E-sel TNF inh – E-selectin induction blockers in HUVEC – imaging, immunofluorescence, high content, primary screen | HUVEC TNFa-induced E-selectin immunofluorescence | inhibition, % at 2 µM | 120,000 compounds, 0.71% hits | AID 1246, 2008;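 active = inhibition above the batch mean plus 3 SD, and confirmed as a hit on visual image review, cut at about 43% in these data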;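 also: 0% = TNF-stimulated DMSO wells and 100% = unstimulated control wells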
CYP2C19 inh – blockers of cytochrome P450 2C19 activity – biochemical, luminescence, ADME assay, primary screen; P33261; CYP2C19 Supersomes, luciferin-H EGE luminescence, 30 min; inhibition, % at 5 µM; 96,000 compounds, 21% hits;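 active = CYP2C19 inhibition above a set limit at 5 µM in the primary screen, cut at about 50% in these data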;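 also: plate controls were negative control wells for no effect and 2.5 mM tranylcypromine positive control for full effect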
CYP2C9 inh – blockers of cytochrome P450 2C9 activity – biochemical, luminescence, ADME assay, primary screen; P11712; AID 777, 2007; CYP2C9 Supersomes, luciferin-H conversion; 96,000 compounds, 20% hits; inhibition, % at 5 µM;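 active = blocking of liver enzyme CYP2C9 beyond about 50% at 5 µM, limit read from the data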
CYP2C19 activ – human CYP2C19 activators, primary screen, biochemical, luminescence. recombinant CYP2C19, luciferin-H EGE luminescence; active compounds read high; 0 = fully inhibited enzyme, 1 = untreated enzyme. activation factor at 5 µM. 96,000 tested, under 10 active;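 active = activation factor of at least 2 at 5 µM in the primary screen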;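 also: 0 = wells with 2.5 mM tranylcypromine and 1 = vehicle-only wells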
F-actin modifier – modifiers of F-actin cytoskeleton organization, primary screen, imaging, HUVEC, phalloidin staining, high-content imaging; 91,000 compounds, 0.18% hits; HUVEC TNFa F-actin phalloidin imaging; inhibition, % at 2 µM;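 active = inhibition above the batch mean plus 3 SD and confirmed as a hit by visual image inspection, cut at about 30% in these data, passing the limit was not always enough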
An asterisk follows results filed as active. Most compounds without a hit are left out; they make up all but 22% or so of the library.

Screening CCOC(=O)CSC1=C(C#N)C(c2ccccc2OCC)C(C#N)C(=O)N1 (stereo not drawn) returned CYP2C9 act 0.2, E-sel TNF inh 22, CYP2C19 inh 83*, CYP2C9 inh 78*, CYP2C19 activ 0.2 and F-actin modifier -22.
For O=C(COc1ccc(S(=O)(=O)N2CCCC2)cc1Cl)NCc1ccc2c(c1)OCO2 the results were CYP2C9 act 0.5, E-sel TNF inh -24, CYP2C19 inh 16, CYP2C9 inh 46, CYP2C19 activ 0.8 and F-actin modifier -8.
`O=C(Nc1nc(COc2ccccc2)cs1)C1CCC1` gave E-sel TNF inh -9 and F-actin modifier -16.
Screening O=C(O)COc1ccc(=O)n(-c2ccccc2)n1 returned CYP2C9 act 1, E-sel TNF inh -11, CYP2C19 inh 4, CYP2C9 inh -2, CYP2C19 activ 1 and F-actin modifier -3.
For CC(C)(C)c1cc(NC(=O)COC(=O)c2ccc3c(=O)n4c(nc3c2)CCC4)n(-c2ccccc2)n1 the results were CYP2C9 act 0.2, CYP2C19 inh 77*, CYP2C9 inh 82*, CYP2C19 activ 0.2 and F-actin modifier -2.
Screening CCO/C(C)=C1\N=C(c2ccc(Cl)cc2)OC1=O returned CYP2C9 act 1, E-sel TNF inh -36, CYP2C19 inh 0, CYP2C9 inh 0, CYP2C19 activ 1 and F-actin modifier 3.
`COc1ccccc1-c1c(C(F)(F)F)oc2cc(OC(=O)c3ccccc3[N+](=O)[O-])ccc2c1=O` gave CYP2C9 act 0.4, E-sel TNF inh 6, CYP2C19 inh 55*, CYP2C9 inh 62*, CYP2C19 activ 0.5 and F-actin modifier 13.
N#CC1=C(N)Oc2cc(O)ccc2C1c1ccccc1 (stereo not drawn) was read as CYP2C9 act 0.2, E-sel TNF inh -29, CYP2C19 inh 65*, CYP2C9 inh 77* and CYP2C19 activ 0.3.
For CCN(CC)S(=O)(=O)c1ccc(N2CCOCC2)c(NC(=O)C2CCCC2)c1 the results were E-sel TNF inh 11.
CC(C)C(OC(=O)c1ccco1)C(=O)NC1CCCCC1 (stereo not drawn) was read as CYP2C9 act 0.6, E-sel TNF inh -12, CYP2C19 inh 80*, CYP2C9 inh 39, CYP2C19 activ 0.2 and F-actin modifier -24.
`O=C(Nc1nc2ccc(F)cc2s1)c1ccccn1` gave E-sel TNF inh -78.
CC1(C)c2ssc(=S)c2-c2ccccc2N1C(=O)CSC1=NCCS1 was read as CYP2C9 act 0.7, E-sel TNF inh 19, CYP2C19 inh 52*, CYP2C9 inh 31, CYP2C19 activ 0.5 and F-actin modifier 0.
Screening CN1CCN(c2ncnc3c2[nH]c2ccc(F)cc23)CC1 returned CYP2C9 act 0.9, E-sel TNF inh -5, CYP2C19 inh 10, CYP2C9 inh 9 and CYP2C19 activ 0.9.
Screening Cc1ccc(C(=O)Nc2ccc(Cl)cn2)cc1 returned CYP2C9 act 0.9, CYP2C19 inh 18, CYP2C9 inh 5, CYP2C19 activ 0.8 and F-actin modifier -16.
COc1ccccc1NC(=O)C(=O)N(c1cccnc1)C(C(=O)NC(C)(C)C)c1ccccc1 (stereo not drawn) was read as E-sel TNF inh 18.
Screening CN(C)S(=O)(=O)c1cccc(NC(=S)Nc2ccc(Cl)cc2Cl)c1 returned CYP2C9 act 0.3, E-sel TNF inh 25, CYP2C19 inh 71*, CYP2C9 inh 67*, CYP2C19 activ 0.3 and F-actin modifier -15.
Screening CCOC(=O)CSc1nc2sccc2c(=O)[nH]1 returned CYP2C9 act 0.8, E-sel TNF inh 12, CYP2C19 inh 4, CYP2C9 inh 15, CYP2C19 activ 1 and F-actin modifier 4.
`Cc1nn(CC(O)Cn2cnc3c2c(=O)n(C)c(=O)n3C)c(C)c1Br` (stereo not drawn) gave CYP2C9 act 1, E-sel TNF inh -9, CYP2C19 inh 3, CYP2C9 inh 2, CYP2C19 activ 1 and F-actin modifier -12.
Screening Cc1sc(NC(=O)c2ccco2)c(C(c2cccnc2)N2CCN(c3ccc(F)cc3)CC2)c1C (stereo not drawn) returned CYP2C9 act 0, E-sel TNF inh -33, CYP2C19 inh 95*, CYP2C9 inh 99* and CYP2C19 activ 0.
For COc1ccc(NC2CC(=O)N(c3cccc(C)c3)C2=O)cc1 (stereo not drawn) the results were CYP2C9 act 0.9, E-sel TNF inh 3, CYP2C19 inh 60*, CYP2C9 inh 13, CYP2C19 activ 0.4 and F-actin modifier 1.
For N#Cc1c(NCCO)nc(NCc2ccccc2)c2c1CCN(Cc1ccccc1)C2 the results were CYP2C9 act 0.1, E-sel TNF inh -6, CYP2C19 inh 26, CYP2C9 inh 94*, CYP2C19 activ 0.7 and F-actin modifier -18.
Cc1nnc(SCC2=C(C(=O)O)N3C(=O)C(NC(=O)c4cc(F)c(F)cc4Cl)C3SC2)s1 (stereo not drawn) was read as E-sel TNF inh -16.
For Cc1ccc(NC(=O)N2CCC(O)(c3ccc(Cl)cc3)CC2)cc1 the results were CYP2C9 act 0.3, E-sel TNF inh 12, CYP2C19 inh 96*, CYP2C9 inh 71*, CYP2C19 activ 0 and F-actin modifier -39.
CCCCC(=O)NC(Nc1cc(C)ccn1)(C(=O)OCC)C(F)(F)F (stereo not drawn) was read as CYP2C9 act 1.1, E-sel TNF inh -13, CYP2C19 inh 72*, CYP2C9 inh -11, CYP2C19 activ 0.3 and F-actin modifier -4.
CC(NS(=O)(=O)c1ccc(CCC(=O)NCc2ccco2)cc1)c1ccccc1 (stereo not drawn) was read as E-sel TNF inh 4.
`Cc1ccc2nc(SCn3nnc4ccccc4c3=O)[nH]c2c1` gave E-sel TNF inh 4.
`O=C(CSc1ncn[nH]1)NC12CC3CC(CC(C3)C1)C2` gave CYP2C9 act 1, E-sel TNF inh 21, CYP2C19 inh 48, CYP2C9 inh 1, CYP2C19 activ 0.5 and F-actin modifier -5.
Screening O=C(Cc1cccs1)Nc1nc(-c2ccc(F)cc2F)cs1 returned CYP2C9 act 0.4, E-sel TNF inh -8, CYP2C19 inh 18, CYP2C9 inh 56*, CYP2C19 activ 0.8 and F-actin modifier 4.
Screening COc1cccc(CNC(=O)CSc2ccc(-c3ccncc3)nn2)c1 returned E-sel TNF inh -18.
Screening CCOC(=O)Cc1nnc(NC(=O)COc2ccc(F)cc2)s1 returned CYP2C9 act 0.8, E-sel TNF inh 12, CYP2C19 inh 0, CYP2C9 inh 21, CYP2C19 activ 1 and F-actin modifier 10.
